Results filed as inconclusive are left out. The source made the active and inactive calls. Rule for the calls, unless noted: active = hit-call score of the fitted dose curve at least 0.9, where 1 is the maximum; inactive = score below 0.9.
Assays:
[1] = read-out: Interleukin-1 alpha (IL1a), IL1A (gene 3552); assay: BSK_LPS_IL1a: BioMAP Diversity Plus: LPS Assay for Interleukin-1 alpha (IL1a) Biomarker Activity (AID 2283080); details: primary human HUVEC with PBMC; actives raise or lower the signal
In short: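 Primary human HUVEC and PBMC co-culture stimulated with LPS is dosed and harvested at 24 h. Both increases and decreases in ELISA-measured IL-1a are scored relative to DMSO.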

[2] = read-out: Monocyte Chemoattractant Protein-1 (MCP1), CCL2 (gene 6347); assay: BSK_LPS_MCP1: BioMAP Diversity Plus: LPS Assay for Monocyte Chemoattractant Protein-1 (MCP1) Biomarker Activity (AID 2283081); details: primary human HUVEC with PBMC; actives raise or lower the signal
In short: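 Values derive from bidirectional fitting against DMSO of ELISA-measured MCP-1 in a human primary endothelial and mononuclear cell co-culture, 24 h after chemical addition under LPS activation.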

[3] = BSK_LPS_PGE2: BioMAP Diversity Plus: LPS Assay for Prostaglandin E2 (PGE2) Biomarker Activity (AID 2283082); details: primary human HUVEC with PBMC; actives raise or lower the signal;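 for AC50: secreted prostaglandin E2 measured by ELISA in LPS-stimulated co-culture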
In short: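 HUVEC plus PBMC co-culture stimulated with LPS; secreted PGE2 quantified by ELISA 24 h after chemical dosing. Activity fitted bidirectionally against DMSO as negative control and baseline; parallel SRB total-protein staining served as cytotoxicity check.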

[4] = read-out: Macrophage colony-stimulating factor (MCSF), CSF1 (gene 1435); assay: BSK_LPS_MCSF: BioMAP Diversity Plus: LPS Assay for Macrophage colony-stimulating factor (MCSF) Biomarker Activity (AID 2283083); details: primary human HUVEC with PBMC; actives raise or lower the signal
In short: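 Bidirectional fit versus DMSO of ELISA-measured M-CSF in co-cultured human umbilical vein endothelial cells and PBMC, sampled 24 h after dosing.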

[5] = read-out: Tissue Factor, F3 (gene 2152); assay: BSK_LPS_TissueFactor: BioMAP Diversity Plus: LPS Assay for Tissue Factor Biomarker Activity (AID 2283084); details: primary human HUVEC with PBMC; actives raise or lower the signal
In short: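 Read-out: CD142 ELISA, 24 h. System: LPS-driven human endothelial/PBMC co-culture. Analysis: up- or down-signal fitted against DMSO.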

[6] = read-out: Tumor necrosis factor (Homo sapiens) (UniProt P01375); assay: BSK_LPS_TNFa: BioMAP Diversity Plus: LPS Assay for Tumour Necrosis Factor alpha (TNFa) Biomarker Activity (AID 2283085); details: primary human HUVEC with PBMC; actives raise or lower the signal
In short: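 Human umbilical vein endothelial cells co-cultured with PBMC were exposed to test chemical and TNFa measured by ELISA 24 h after dosing. Bidirectional curve fitting was done relative to DMSO as negative control and baseline.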

[7] = read-out: Vascular cell adhesion molecule 1 (VCAM1), VCAM1 (gene 7412); assay: BSK_LPS_VCAM1: BioMAP Diversity Plus: LPS Assay for Vascular cell adhesion molecule 1 (VCAM1) Biomarker Activity (AID 2283086); details: primary human HUVEC with PBMC; actives raise or lower the signal
In short: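 Human umbilical vein endothelial cells co-cultured with peripheral blood mononuclear cells under LPS stimulation were exposed to test chemical for 24 h. VCAM-1 levels were then measured by ELISA, with bidirectional curve fitting relative to DMSO as negative control and baseline.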

CD38, CD38 (gene 952) = assay: BSK_SAg_CD38: BioMAP Diversity Plus: SAg Assay for CD38 Biomarker Activity (AID 2283087); details: primary human HUVEC with PBMC; actives raise or lower the signal
In short: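 Fluorescence ELISA of cell-surface CD38 served as the read-out, with either increase or decrease fitted against DMSO controls. Cells were a human umbilical vein endothelium plus PBMC co-culture under SEB/TSST-1 stimulation, measured 24 h after dosing.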

CD40, CD40 (gene 958) = assay: BSK_SAg_CD40: BioMAP Diversity Plus: SAg Assay for CD40 Biomarker Activity (AID 2283088); details: primary human HUVEC with PBMC; actives raise or lower the signal
In short: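 Endpoint derived by fitting increases or decreases versus DMSO controls. CD40 is detected by fluorescence ELISA in a human vascular co-culture of endothelium and PBMC at 24 h.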

CD69, CD69 (gene 969) = assay: BSK_SAg_CD69: BioMAP Diversity Plus: SAg Assay for CD69 Biomarker Activity (AID 2283089); details: primary human HUVEC with PBMC; actives raise or lower the signal;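 for AC50: cell surface CD69 protein quantified by ELISA with fluorescence detection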
In short: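 Endothelial/PBMC co-culture; chemical added; 24 h incubation; CD69 ELISA with fluorescence detection; bidirectional fit vs DMSO.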

[8] = read-out: Monocyte Chemoattractant Protein-1 (MCP1), CCL2 (gene 6347); assay: BSK_SAg_MCP1: BioMAP Diversity Plus: SAg Assay for Monocyte Chemoattractant Protein-1 (MCP1) Biomarker Activity (AID 2283090); details: primary human HUVEC with PBMC; actives raise or lower the signal
In short: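 MCP-1 levels in the endothelial–PBMC SAg co-culture were quantified by ELISA at 24 h post-dosing; both increases and decreases versus DMSO scored. Cytotoxicity monitored by SRB total protein in parallel cultures.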

[9] = read-out: E-selectin (Homo sapiens) (UniProt P16581); assay: BSK_SAg_Eselectin: BioMAP Diversity Plus: SAg Assay for Eselectin Biomarker Activity (AID 2283091); details: primary human HUVEC with PBMC; actives raise or lower the signal
In short: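 Endpoint values derive from bidirectional fitting relative to DMSO, using ELISA-measured E-selectin in a human vascular co-culture (umbilical vein endothelium plus PBMC) sampled 24 h after dosing.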

[10] = read-out: Monokine induced gamma interferon (MIG), CXCL9 (gene 4283); assay: BSK_SAg_MIG: BioMAP Diversity Plus: SAg Assay for Monokine induced gamma interferon (MIG) Biomarker Activity (AID 2283092); details: primary human HUVEC with PBMC; actives raise or lower the signal
In short: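 Measures CXCL9 protein by ELISA in a human vascular primary-cell co-culture (umbilical vein endothelium with PBMC) 24 h after chemical addition. Activity is scored up or down from the DMSO control.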

[11] = read-out: Interleukin-8 (IL8), CXCL8 (gene 3576); assay: BSK_SAg_IL8: BioMAP Diversity Plus: SAg Assay for Interleukin-8 (IL8) Biomarker Activity (AID 2283094); details: primary human HUVEC with PBMC; actives raise or lower the signal
In short: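 Human umbilical vein endothelial cells co-cultured with peripheral blood mononuclear cells; IL-8 measured by ELISA 24 h after chemical dosing. Bidirectional concentration-response fitting used DMSO as negative control and activity baseline.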

[12] = BSK_SAg_Proliferation: Cell Proliferation Assessment in the BioMAP Diversity Plus: SAg Assay (AID 2283095); details: primary human HUVEC with PBMC;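 note: relative cell number as total protein by SRB absorbance in sub-confluent culture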
In short: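 Human umbilical vein endothelial cells co-cultured with peripheral blood mononuclear cells; total protein measured by sulforhodamine B staining (0.1% SRB after 10% TCA fixation), absorbance at 560 nm, at 96 h. Bidirectional fit against DMSO baseline.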

[13] = BSK_SAg_SRB: Viability Assessment in the BioMAP Diversity Plus: SAg Assay (AID 2283096); details: primary human HUVEC with PBMC;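 note: cells read one day after compound addition; hits may be either gain or loss of signal compared with DMSO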
In short: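 Total protein by sulforhodamine B staining, 24 h after dosing, in HUVEC–PBMC co-culture; DMSO-referenced bidirectional fitting.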

[14] = BSK_SAg_PBMCCytotoxicity: PBMC Cytotoxicity Assessment in the BioMAP Diversity Plus: SAg Assay (AID 2283093); details: primary human HUVEC with PBMC;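 note: PBMC viability measured as Alamar Blue reduction fluorescence at 546/580 nm; fitted both ways against DMSO so a hit may be loss or gain of signal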
In short: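 Compound added to 75,000 PBMC/well for 1 h; SEB and TSST-1 then added at 20 ng/mL final each; 90 h incubation; Alamar Blue 6 h; read 546/580 nm ex/em. Activity fitted bidirectionally relative to DMSO baseline.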

[15] = target: human CYP1A1, CYP1A1 (gene 1543) (UniProt P04798); assay: NVS_ADME_hCYP1A1: NovaScreen (NVS) CYP450-related Enzyme Activity (ADME) Assay for human CYP1A1 (AID 2283100; active = hit-call score of the fitted dose curve at least 0.9, where 1 is the maximum)
Sequence of human CYP1A1, CYP1A1 (gene 1543) (P04798 whole entry, looked up): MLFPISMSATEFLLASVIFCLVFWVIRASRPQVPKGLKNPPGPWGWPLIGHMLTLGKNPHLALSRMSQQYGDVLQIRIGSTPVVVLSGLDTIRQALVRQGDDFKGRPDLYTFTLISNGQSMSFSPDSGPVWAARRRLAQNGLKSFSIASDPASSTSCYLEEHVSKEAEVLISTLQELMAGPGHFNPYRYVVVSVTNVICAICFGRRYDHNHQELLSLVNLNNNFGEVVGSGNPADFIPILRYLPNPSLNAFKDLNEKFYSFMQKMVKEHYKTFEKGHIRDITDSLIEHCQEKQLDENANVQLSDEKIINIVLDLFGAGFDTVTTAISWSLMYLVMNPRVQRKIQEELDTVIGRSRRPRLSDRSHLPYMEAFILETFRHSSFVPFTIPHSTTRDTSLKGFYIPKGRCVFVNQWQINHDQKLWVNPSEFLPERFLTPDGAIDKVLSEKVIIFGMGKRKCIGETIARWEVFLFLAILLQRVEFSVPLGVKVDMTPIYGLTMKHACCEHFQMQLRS
In short: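 Inhibition of recombinant CYP1A1 turnover was assessed fluorometrically in a biochemical format 1 h after compound exposure. Testing began at 10 uM in duplicate and progressed to concentration series reaching 20 uM, with on-plate positive and negative controls.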

Measured: AC50

Sequence of E-selectin (Homo sapiens) (P16581 whole entry, looked up): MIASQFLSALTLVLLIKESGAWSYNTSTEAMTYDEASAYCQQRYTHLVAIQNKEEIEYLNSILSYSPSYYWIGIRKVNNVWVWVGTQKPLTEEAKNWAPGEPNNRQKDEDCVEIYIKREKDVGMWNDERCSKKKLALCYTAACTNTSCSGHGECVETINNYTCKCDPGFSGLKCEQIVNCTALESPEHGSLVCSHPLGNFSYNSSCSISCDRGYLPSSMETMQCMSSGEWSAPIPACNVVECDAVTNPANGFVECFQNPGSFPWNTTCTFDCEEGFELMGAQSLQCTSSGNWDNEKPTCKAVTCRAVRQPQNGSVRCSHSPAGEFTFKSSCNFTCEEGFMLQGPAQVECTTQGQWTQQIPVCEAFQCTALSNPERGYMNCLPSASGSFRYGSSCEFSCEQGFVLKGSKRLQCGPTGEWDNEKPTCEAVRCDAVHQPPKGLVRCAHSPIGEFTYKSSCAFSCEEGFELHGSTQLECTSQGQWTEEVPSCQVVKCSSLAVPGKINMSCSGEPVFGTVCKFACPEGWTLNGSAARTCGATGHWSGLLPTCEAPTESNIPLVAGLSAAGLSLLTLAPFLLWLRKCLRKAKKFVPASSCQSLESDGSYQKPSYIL
Sequence of Tumor necrosis factor (Homo sapiens) (P01375 whole entry, looked up): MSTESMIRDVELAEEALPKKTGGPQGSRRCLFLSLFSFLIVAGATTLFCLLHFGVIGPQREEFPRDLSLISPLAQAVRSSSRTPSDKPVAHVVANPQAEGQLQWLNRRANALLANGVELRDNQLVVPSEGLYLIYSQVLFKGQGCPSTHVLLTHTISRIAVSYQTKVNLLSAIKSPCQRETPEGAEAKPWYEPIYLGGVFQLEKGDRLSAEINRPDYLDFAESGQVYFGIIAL

Clc1cc(Cl)c(Cl)cc1Cl
not listed: [14] | [15]
inactive: all other assays above

Cc1ccc2ncccc2c1
not listed: [14] | [15]
inactive: all other assays above

CCCCCCCCCCO
active: [5] 0.152 µM
not listed: [9] | [15]
inactive: all other assays above

Cc1oc(-c2ccccc2)nc1CCOc1cccc2c1ccn2CCC(=O)O
active: [3] 5.34 µM | [6] 0.655 µM
not listed: [9] | [15]
inactive: all other assays above

CCCCCC(=O)O
not listed: [14] | [15]
inactive: all other assays above

CCCCCCCCCCCC(=O)OC
not listed: [14] | [15]
inactive: all other assays above

Cc1cccc(C)c1O
active: [3] 4.8 µM
not listed: [14] | [15]
inactive: all other assays above

FC(F)(F)C(F)(F)C(F)(F)C(F)(F)C(F)(F)C(F)(F)CCI
not listed: [9] | [15]
inactive: all other assays above

COCCOC[C@H](CC1(C(=O)NC2CCC(C(=O)O)CC2)CCCC1)C(=O)Oc1ccc2c(c1)CCC2 (some centres not stated)
not listed: [14] | [15]
inactive: all other assays above

CC=Cc1ccc(O)c(OC)c1
active: [3] 6.95 µM | [5] 2.82 µM
not listed: [14] | [15]
inactive: all other assays above

C=CCc1ccc(O)c(OC)c1
active: [3] 0.542 µM | [9] 4.26 µM
not listed: [14] | [15]
inactive: all other assays above

NS(=O)(=O)c1cc2c(cc1Cl)NCNS2(=O)=O
not listed: [14] | [15]
inactive: all other assays above

Cc1cc(NC(=O)C(=O)O)cc(C)c1Oc1ccc(O)c2c1CCC2
active: [6] 0.844 µM
not listed: [14] | [15]
inactive: all other assays above

COc1ccc(S(=O)(=O)N2C(=O)[C@@](c3ccccc3OC)(N3C[C@H](O)C[C@H]3C(=O)N(C)C)c3cc(Cl)ccc32)c(OC)c1
active: [4] 32 µM | [6] 16.6 µM | [7] 27 µM | CD40, CD40 (gene 958) 20 µM | CD69, CD69 (gene 969) 11.9 µM | [9] 20 µM | [11] 20 µM | [12] 29.4 µM | [13] 29.7 µM
inactive: [1] | [2] | [3] | [5] | CD38, CD38 (gene 952) | [8] | [10] | [15]

CC(=O)C(C)=CC1C(C)=CCCC1(C)C (configuration not stated)
not listed: [9] | [15]
inactive: all other assays above

NC(=O)Cn1c(=O)cc(CCN2CCN(c3nccc4sccc34)CC2)c2ccc(F)cc21
not listed: [9] | [15]
inactive: all other assays above
